mHTT CaM bind = inhibitors of human mutant huntingtin-calmodulin interaction; P42858; AlphaScreen His-mHTT/GST-CaM binding, luminescence; inhibition, % at 15 µM; actives 3.6% (n = 190,000); AID 1671202;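 also: 0% = both proteins with DMSO and 100% = one protein alone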
Pf apPOL inh = Pf-apPOL DNA polymerase inhibition | actives 0.25% (n = 210,000) | inhibition, % at 10 µM | Recombinant Pf-apPOL, molecular beacon fluorescence, 1.5 h
* = called active by the depositor; . = no result shown. Only a selection was taken, and hits are over-represented in it overall. Rule as the data show it: active = inhibition above about 50%; inactive = the rest.

SMILES	mHTT CaM bind	Pf apPOL inh
O=c1[nH]c(O)c(C=C2C=Nc3ccccc32)[nH]1	.	-17.8
CC(C)C=CC1=CC2=C(C1)Cc1ccccc12	.	-0.8
CC(C)CC1C(=O)N(Cc2cn(CCC3OCCCO3)nn2)CCS(=O)(=O)N1Cc1ccc(-c2ccccc2)cc1 (stereo unspecified)	53.5*	-5.8
Cc1cc(C)c(CNC(=O)C2c3ccccc3CCN2C(=O)C2CC2)c(C)c1 (stereo unspecified)	-0.3	-4.8
CCn1cc2c3c(cccc31)CN(C(=O)c1ccc(F)cc1)CC2	29.6	-6.4
NC(=O)CSc1nc2ccccc2n1CCOc1ccc(Cl)cc1	64.3*	2.0
N#Cc1ccc(-c2ccccc2)[nH]c1=O	4.0	-7.9
CCN(C)c1ccc(/C=C2/C(=O)N(c3cccc(Cl)c3)N=C2C)cc1	68.0*	-10.7
O=C(O)c1coc2c1C(=NNc1ccccc1)CCC2	.	-12.0
CCS(=O)(=O)c1ccsc1S(=O)(=O)CC	-2.5	.
CC(C)CC1C(=O)N(Cc2cn(CCC3OCCCO3)nn2)CCS(=O)(=O)N1Cc1ccc(-c2ccc(Cl)c(Cl)c2)cc1 (stereo unspecified)	60.4*	-4.0
CCOC(=O)COc1ccc2c(=O)c(Oc3ccccc3OCC)c(C)oc2c1	4.3	-3.7
CC1(C)Oc2ccc(Br)cc2C2CC(c3cccs3)=NN21 (stereo unspecified)	59.0*	-3.3
Cc1ccc(N=Cc2cc3c(cc2[N+](=O)[O-])OCO3)cc1I	55.0*	-8.0
O=C1NC(=O)N(c2cccc(C(F)(F)F)c2)C(=O)/C1=C/c1ccc(O)cc1	52.0*	-0.3
C#CCNC(=O)C1COC2(CCCCC2)N1C(=O)c1ccccc1 (stereo unspecified)	1.7	0.2
COc1ccc(C)cc1NC(=O)C1c2cc(OC)c(OC)cc2C(=O)N2CCc3ccccc3C12 (stereo unspecified)	57.0*	-7.8
C[C@@H](c1ccccc1)N1C[C@H](COCc2ccccc2)Oc2cc(N3CC[C@H](N(C)C)C3)ccc2S1(=O)=O	100.1*	-6.0
O=C(Nc1ccc(Br)cc1F)c1ccc(-c2cccc([N+](=O)[O-])c2)o1	19.7	-9.4
CCS(=O)(=O)c1ccc(CC(=O)Nc2nnc(-c3ccccc3Cl)o2)cc1	68.2*	-8.5
CCCC(=O)NC(c1ccc(OC)cc1)c1cc(Cl)c2cccnc2c1O (stereo unspecified)	25.0	10.6
COc1ccc(NC(=O)N2CCC3(CC2)Nc2cc(F)ccc2-n2cccc23)c(OC)c1	60.6*	-1.0
CC(=O)Nc1ccc(C(=O)Nc2ccc([N+](=O)[O-])cc2)cc1	-2.1	-6.8
CC(C)c1ccc(-n2ccnc(NC(=O)Nc3ccccc3)c2=O)cc1	-0.1	-0.1
Cc1cc(N2C(=O)C3C(C2=O)C2C=CC3C23CC3)c([N+](=O)[O-])cc1C (stereo unspecified)	1.0	13.1
SMILES	mHTT CaM bind	Pf apPOL inh
CC1COc2ccc(C(=O)NCCN(C)C)cc2N1Cc1cccc(F)c1 (stereo unspecified)	5.9	-4.4
CC(C)NC(=O)N1CCC2(CC1)Nc1cc(F)ccc1-n1cccc12	33.9	1.8
Cc1cccc(Nc2nccc(C3CCCN(C(=O)c4ccoc4)C3)n2)c1 (stereo unspecified)	28.9	0.7
CC(NC(=O)Nc1cccc(Cl)c1)c1ccccc1 (stereo unspecified)	-3.3	-4.7
Cc1ccc(NC2=CC(=NS(=O)(=O)c3ccc(F)cc3)c3ccccc3C2=O)cc1	88.0*	-3.7
CCC(=O)NC(c1ccc2c(c1)OCO2)c1cc(Cl)c2cccnc2c1O (stereo unspecified)	96.0*	-1.5
N#CC1=CN(c2ccc(Br)cc2)c2ccccc2S1(=O)=O	-5.0	2.8
CC(C)CC1C(=O)N(Cc2cn(CCC3OCCCO3)nn2)CCS(=O)(=O)N1Cc1ccc(-c2ccc(Cl)nc2)cc1 (stereo unspecified)	29.3	-22.9
COc1ccc(Cl)cc1C(=O)Nc1ccc(S(=O)(=O)N2CCOCC2)cc1	7.5	2.3
O=C(NCc1ccc(C(F)(F)F)cc1)c1cn2c(n1)CSCC2	7.7	-14.4
COc1ccc(-n2ncc3c(NC(C)(C)C)ncnc32)cc1	21.0	-5.6
CCc1nnc(C2CCN(C(=O)Nc3ccc(F)cc3)CC2)s1	1.6	-7.4
COc1cc(C2C(C#N)=C(N)Oc3n[nH]c(-c4ccc(Cl)s4)c32)ccc1O (stereo unspecified)	60.0*	-2.0
Cc1ccc(C(C)NC(=O)c2cc3c(s2)CN(C2CC2)C3)cc1C (stereo unspecified)	11.8	-1.7
Cc1ccc2nc(/C(C#N)=C/c3ccc(O)c([N+](=O)[O-])c3)[nH]c2c1	59.0*	-0.3
COc1ccc(C(=O)NC2CC(O)C(CO)C2)cc1OC (stereo unspecified)	-4.9	-8.0
CN(C)c1ccc(CNC(=O)C2CCN(c3cncnc3N3CCCCC3)CC2)cc1	4.4	-2.3
COc1ccc(C(=O)NC2CCN(c3ccccc3)C2=O)cc1 (stereo unspecified)	-6.4	-2.1
COc1ccc(N=c2scc(-c3ccc(I)cc3)n2CCO)cc1	66.0*	-5.3
O=C(NCc1ccco1)C(=O)Nc1ccc2c(c1)OCO2	0.3	-2.2
COc1cccc(Nc2nc(Cl)ccc2[N+](=O)[O-])c1	71.0*	-6.7
COCCn1cc2c3c(cccc31)CN(C(=O)Cc1ccc(Cl)cc1)CC2	81.4*	-1.8
Cc1ccc(CNC(=O)c2oc3ccc(S(=O)(=O)N4CCCCC4)cc3c2C)cc1	-10.0	-6.3
Nc1nc2ccccc2n1Cc1ccccc1	3.1	-4.1
Cc1cc(C)cc(S(=O)(=O)N2CCC(c3nc(CNC(=O)C4CC4)cs3)CC2)c1	7.7	-2.7
SMILES	mHTT CaM bind	Pf apPOL inh
Cc1cc(C)c(C#N)c(SCC(=O)Nc2ccccn2)n1	-4.0	-4.9
CCS(=O)(=O)N1CCN(C(=O)c2ccc(OC)cc2)CC1	3.3	-20.3
O=C(O)c1cccc2c1NC(c1ccccc1Br)C1CC=CC21 (stereo unspecified)	48.0	5.2
Cc1ccc2nc(/C(C#N)=C/c3ccc(-c4cc([N+](=O)[O-])ccc4O)o3)[nH]c2c1	55.5*	-1.2
COc1ccc(C(=O)N2CCN(c3ccc(F)cc3)CC2)cc1[N+](=O)[O-]	13.8	-2.0
COCCn1c(C2CCN(C(=O)c3ccc(C)c(OC)c3)C2)nc2cccnc21 (stereo unspecified)	1.1	-6.1
NS(=O)(=O)c1cc(C(=O)N2CCc3ccccc32)c(Cl)cc1Cl	60.0*	-2.0
O=C(Nc1nc2ccccc2s1)c1cc([N+](=O)[O-])ccc1Br	10.0	-2.8
O=c1oc2c(-c3cccc(C(F)(F)F)c3)cc(O)cc2s1	40.0	1.2
CC1=NN(c2ccc(Cl)c(Cl)c2)C(=O)/C1=C/c1ccccc1	15.0	-3.3
COc1ccc2c(=O)c(-c3ccc(Br)cc3)c(C)oc2c1	-3.1	4.0
COc1ccc(-n2ccn3cc(-c4ccccc4C)nc3c2=O)cc1Cl	-0.3	-2.9
CCCn1cc2c3c(cccc31)CN(C(=O)c1ccc(F)cc1)CC2	94.3*	-0.5
COc1cc(C(c2c[nH]c3ccccc23)c2c[nH]c3ccccc23)ccc1O	100.3*	6.1
COc1cccc2cc(C(=O)NCC3CCN(Cc4cc(C)oc4C)CC3)oc12	6.5	-5.2
CCn1ccc2oc(C)c(C(=O)N3CCN(C4CCCCC4)CC3)c2c1=O	18.3	1.3
CCCCOc1ccc(C=CC(=O)O)cc1	0.3	-7.7
Cc1ccc(-n2c(SCc3cccc([N+](=O)[O-])c3)nc3[nH]ncc3c2=O)cc1Cl	58.0*	0.3
CC(C)N1C(=O)S/C(=C/c2cn(CC(=O)N3CCOCC3)c3ccccc23)C1=O	24.0	-0.2
CCNc1nc(NC(C)C)nc(OCCNS(=O)(=O)c2cc(C)ccc2C)n1	0.0	-3.7
CC1=CC(c2ccc(Cl)cc2)n2nc(NC(=O)c3ccccc3)nc2N1 (stereo unspecified)	16.0	1.8
Fc1ccc(N=Cc2ccccc2)cc1	.	8.9

Source: PubChem BioAssay
